# Laboratory results reported in the supplement of paper PMC8728848.
# Only a selection was taken, and the strongest signals are over-represented in it overall.
# B1: PX9961C-bth-497-22-497 (Bacteroides thetaiotaomicron) (protein)
# chain: DWLDLNTTSSVETGQAIVTLDDAQIALNGIYRLASGHSYYGDNYWYYGDCRAADVQARITKGDGKRVSPYYEYNVLASDNLNIVLPWNTVYKVIRQTNNLIQKIESGSIQSSDTKELNRIKSEALVMRGLSLFNLTRLFGMPYTNDKGASLGVPIETSPSDPTHKPSRSTVAQCYEQVVSDMSNALSGLRQETSNGYINYWAAQALLSRVYLNMGEYQKAYDAATDVIKNNGGRYQLYSYEEYPNVWGQDFQSESLFELYITLSEPSGGTGGEGAPMVYANEATVDWNNLILSEDFLNLLNEDPKDVRHCLTKESVIENNTGLPAAAMHEKVYLAKFPGKTGDDPKTNNICIIRLSEVYLNAAEAGLKKGTDIEEAQGYLNDIISRRTTDTSQQVSTETFTLDRILKERRKELVGEGEVFYDYLRNGLAIERKGSWHLETLKASNAQKIEATDLRIALPIPQSEIDANPNIQQNPR
# Legend:
# Assay in all cases: glycan array binding signal (z-score within array); higher = stronger binding
# Conditions in all cases: glycan notation: IUPAC condensed, linker removed
# [1] = biological target: GalNAc(b1-4)GlcNAc(b1-2)Man(a1-3)[GalNAc(b1-4)GlcNAc(b1-2)Man(a1-6)]Man(b1-4)GlcNAc(b1-4)GlcNAc
# How it was run: (§1)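 Columns mapping to the same glycan were averaged after glycan names were converted to IUPAC-condensed notation. The data come from 3228 arrays in the Consortium for Functional Glycomics database, limited to those with an available protein sequence. Binding is reported as a within-array Z-score averaged across arrays of one protein sequence and across linkers.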
# GlcA(b1-3)GlcNAc = biological target: GlcA(b1-3)GlcNAc
# How it was run: as §1
# [2] = biological target: GlcNAc(a1-4)Gal(b1-4)GalNAc
# How it was run: as §1
# [3] = biological target: GlcNAc(a1-4)Gal(b1-4)GlcNAc(b1-3)Gal(b1-4)GlcNAc(b1-3)Gal(b1-4)GlcNAc
# How it was run: as §1
# [4] = biological target: GlcNAc(b1-3)Gal(b1-4)GlcNAc(b1-3)Gal(b1-4)GlcNAc(b1-2)Man(a1-3)[GlcNAc(b1-3)Gal(b1-4)GlcNAc(b1-3)Gal(b1-4)GlcNAc(b1-2)Man(a1-6)]Man(b1-4)GlcNAc(b1-4)GlcNAc
# How it was run: as §1
# [5] = biological target: GlcNAc(b1-3)Gal(b1-4)GlcNAc(b1-3)Gal(b1-4)GlcNAc(b1-3)Gal(b1-4)GlcNAc(b1-2)Man(a1-3)[GlcNAc(b1-3)Gal(b1-4)GlcNAc(b1-3)Gal(b1-4)GlcNAc(b1-3)Gal(b1-4)GlcNAc(b1-2)Man(a1-6)]Man(b1-4)GlcNAc(b1-4)GlcNAc
# How it was run: as §1
# [6] = biological target: GlcNAc(b1-3)Gal(b1-4)GlcNAc(b1-3)Gal(b1-4)GlcNAc(b1-3)Gal(b1-4)GlcNAc(b1-3)Gal(b1-4)GlcNAc(b1-2)Man(a1-3)[GlcNAc(b1-3)Gal(b1-4)GlcNAc(b1-3)Gal(b1-4)GlcNAc(b1-3)Gal(b1-4)GlcNAc(b1-3)Gal(b1-4)GlcNAc(b1-2)Man(a1-6)]Man(b1-4)GlcNAc(b1-4)[Fuc(a1-6)]GlcNAc
# How it was run: as §1
# [7] = biological target: GlcNAc(b1-3)Gal(b1-4)GlcNAc(b1-3)Gal(b1-4)GlcNAc(b1-3)Gal(b1-4)GlcNAc(b1-3)Gal(b1-4)GlcNAc(b1-2)[GlcNAc(b1-3)Gal(b1-4)GlcNAc(b1-3)Gal(b1-4)GlcNAc(b1-3)Gal(b1-4)GlcNAc(b1-3)Gal(b1-4)GlcNAc(b1-6)]Man(a1-6)[GlcNAc(b1-3)Gal(b1-4)GlcNAc(b1-3)Gal(b1-4)GlcNAc(b1-3)Gal(b1-4)GlcNAc(b1-3)Gal(b1-4)GlcNAc(b1-2)Man(a1-3)]Man(b1-4)GlcNAc(b1-4)[Fuc(a1-6)]GlcNAc
# How it was run: as §1
# [8] = biological target: GlcNAc(b1-3)Gal(b1-4)GlcNAc(b1-6)[Gal(b1-3)]GalNAc
# How it was run: as §1
# GlcNAc(b1-4)GlcNAc = biological target: GlcNAc(b1-4)GlcNAc
# How it was run: as §1
# [9] = biological target: GlcNAc(b1-4)GlcNAc(b1-4)GlcNAc(b1-4)GlcNAc(b1-4)GlcNAc
# How it was run: as §1
# Kdn(a2-6)Gal(b1-4)GlcNAc = biological target: Kdn(a2-6)Gal(b1-4)GlcNAc
# How it was run: as §1
# Man(a1-6)Man = biological target: Man(a1-6)Man
# How it was run: as §1
# [10] = biological target: Neu5Ac(a2-3)Gal(b1-3)GlcNAc(b1-3)Gal(b1-4)GlcNAc
# How it was run: as §1
# [11] = biological target: Neu5Ac(a2-3)Gal(b1-3)[Fuc(a1-4)]GlcNAc(b1-3)Gal(b1-3)[Fuc(a1-4)]GlcNAc
# How it was run: as §1
# [12] = biological target: Neu5Ac(a2-3)Gal(b1-3)[GlcNAc(b1-6)]GalNAc
# How it was run: as §1
# [13] = biological target: Neu5Ac(a2-3)Gal(b1-4)GlcNAc(b1-2)Man(a1-3)[GlcNAc(b1-4)][Neu5Ac(a2-3)Gal(b1-4)GlcNAc(b1-2)Man(a1-6)]Man(b1-4)GlcNAc(b1-4)GlcNAc
# How it was run: as §1
# [14] = biological target: Neu5Ac(a2-3)[GalNAc(b1-4)]Gal(b1-4)GlcNAc
# How it was run: as §1
# Neu5Ac(a2-6)Gal = biological target: Neu5Ac(a2-6)Gal
# How it was run: as §1
# [15] = biological target: Neu5Ac(a2-6)Gal(b1-4)GlcNAc(b1-2)Man
# How it was run: as §1
# [16] = biological target: Neu5Ac(a2-6)Gal(b1-4)GlcNAc(b1-3)Gal(b1-4)GlcNAc(b1-3)Gal(b1-4)GlcNAc
# How it was run: as §1
# [17] = biological target: Neu5Ac(a2-6)Gal(b1-4)GlcNAc(b1-3)Gal(b1-4)GlcNAc(b1-3)Gal(b1-4)GlcNAc(b1-2)Man(a1-3)[Neu5Ac(a2-6)Gal(b1-4)GlcNAc(b1-3)Gal(b1-4)GlcNAc(b1-3)Gal(b1-4)GlcNAc(b1-2)Man(a1-6)]GalNAc
# How it was run: as §1
# [18] = biological target: Neu5Ac(a2-8)Neu5Ac(a2-3)Gal(b1-4)GlcNAc
# How it was run: as §1
# [19] = biological target: Neu5Ac(a2-8)Neu5Ac(a2-3)[GalNAc(b1-4)]Gal(b1-4)Glc
# How it was run: as §1
# [20] = biological target: Neu5Ac(a2-8)Neu5Ac(a2-8)Neu5Ac(a2-3)[Gal(b1-3)GalNAc(b1-4)]Gal(b1-4)Glc
# How it was run: as §1
# [21] = biological target: Neu5Ac(a2-8)Neu5Gc(a2-3)Gal(b1-4)GlcNAc
# How it was run: as §1
# Neu5Ac(b2-6)GalNAc = biological target: Neu5Ac(b2-6)GalNAc
# How it was run: as §1
# [22] = biological target: Neu5Gc(a2-3)Gal(b1-3)GlcNAc
# How it was run: as §1
# [23] = biological target: Neu5Gc(a2-8)Neu5Gc(a2-3)Gal(b1-4)GlcNAc(b1-3)Gal(b1-4)GlcNAc
# How it was run: as §1
binder,measurement,setting,value
B1,glycan array binding signal (z-score),[1],1.18
same,glycan array binding signal (z-score),GlcA(b1-3)GlcNAc,0.671
same,glycan array binding signal (z-score),[2],-0.269
same,glycan array binding signal (z-score),[3],0.15
same,glycan array binding signal (z-score),[4],1.6
same,glycan array binding signal (z-score),[5],0.098
same,glycan array binding signal (z-score),[6],2.24
same,glycan array binding signal (z-score),[7],-0.034
same,glycan array binding signal (z-score),[8],1.56
same,glycan array binding signal (z-score),GlcNAc(b1-4)GlcNAc,-0.2
same,glycan array binding signal (z-score),[9],-0.492
same,glycan array binding signal (z-score),Kdn(a2-6)Gal(b1-4)GlcNAc,-0.057
same,glycan array binding signal (z-score),Man(a1-6)Man,-0.481
same,glycan array binding signal (z-score),[10],0.993
same,glycan array binding signal (z-score),[11],2.16
same,glycan array binding signal (z-score),[12],-0.029
same,glycan array binding signal (z-score),[13],-0.279
same,glycan array binding signal (z-score),[14],-0.469
same,glycan array binding signal (z-score),Neu5Ac(a2-6)Gal,0.311
same,glycan array binding signal (z-score),[15],-0.411
same,glycan array binding signal (z-score),[16],-0.506
same,glycan array binding signal (z-score),[17],0.689
same,glycan array binding signal (z-score),[18],-0.198
same,glycan array binding signal (z-score),[19],-0.361
same,glycan array binding signal (z-score),[20],-0.241
same,glycan array binding signal (z-score),[21],13.7
same,glycan array binding signal (z-score),Neu5Ac(b2-6)GalNAc,-0.424
same,glycan array binding signal (z-score),[22],-0.496
same,glycan array binding signal (z-score),[23],0.531
